Laboratory results published in PubChem BioAssay (NCATS).
Several values for one entry are separate records, joined by “and”; a condition that tells them apart may be missing. Equal values may be shown once. Records with an inconclusive call do not appear. The source holds several records for some structures; these can differ, active in one and inactive in another. Activity calls are given as the source filed them. Calls follow the shape of the dose curve; as a rule, active = well fitted cell-killing curve with a large enough effect; inconclusive = small, poorly fitted or top-dose-only effect, or effect the other way; inactive = flat fitted curve, though single readings scatter.

Assay: qHTS assay for cell viability of HEK293 cells (AID 743288); also: nearly all actives have a fitted effect of over 50% in size
Conditions: ATP luminescence (CellTiter-Glo), 18 h; max response: stronger effect = lower value
Excerpt: National Center for Advancing Translational Sciences [NCATS]
NIH Chemical Genomics Center [NCGC]
U.S. Environmental Protection Agency [EPA]
National Institutes of Environmental Health Sciences [NIEHS]
National Toxicology Program [NTP]
U.S. Food and Drug Administration [FDA]
The CellTiter-Glo Luminescent Cell Viability Assay (Promega, Madison, WI) is a homogeneous method to determine the number of viable cells in culture based on quantitation of the ATP present, which signals the presence of metabolically active cells. This cell viability assay was used to screen environmental chemicals in the Hek293 cell line.
Tox21 Assay Protocol Summary:
Cell viability after compound treatment was measured using a luciferase-coupled ATP quantitation assay (CellTiter-Glo viability assay, Promega, Madison, WI) in parental HEK293 cells. Total intracellular ATP content corresponds to the number of metabolically competent cells after compound treatment. The cells were dispensed at 2,000 cells/5 uL/well in 1,536-well white/solid bottom assay plates using a Flying Reagent Dispenser (Aurora Discovery, San Diego, CA). The cells were incubated a minimum of 5 h at 37 C, followed by the addition of 23 nL of compounds dissolved in DMSO, positive controls or DMSO only using a pintool work station (Kalypsys, San Diego, CA). The assay plates were incubated for 18 h at 37 C, followed by the addition of 5 uL/well of CellTiter-Glo reagent. After 30 min incubation at room temperature, the luminescence intensity of the plates was measured using a ViewLux plate reader (PerkinElmer, Shelton, CT).
% is scaled to controls: 0 for no effect and ±100 for the full control effect; potency is read from the fitted curve at half-maximal effect.

Structure (SMILES)	max response	Potency
Oc1cc(Cl)cc(Cl)c1Cl	-4.35% (inactive)	
O=C(O)c1ccc([N+](=O)[O-])cc1	-3.6% (inactive) and -1.43% (inactive)	
CCCCC(CC)COC(=O)COc1ccc(Cl)cc1Cl (stereo not given)	-3.29% (inactive) and 2.38% (inactive)	
O=C(OCc1ccccc1)c1ccccc1O	9.47% (inactive) and -5.04% (inactive)	
CCNC(=S)NCC	-6.53% (inactive)	
C=CC(=O)OCCCCCCOC(=O)C=C	-28.7% (inactive) and -17.5% (inactive)	
Cc1c(N)cccc1Cl	0.674% (inactive)	
Oc1cc2c(cc1O)[C@H]1c3ccc(O)c(O)c3OC[C@@]1(O)C2	-28.5% (inactive)	
CCCCCCCC/C=C\CCCCCCCC(=O)N(CCO)CCO	-16% (inactive)	
C[C@@H]1CC2(OC(O)[C@]3(C)O[C@H]23)O[C@H]2C[C@@]3(C)[C@@H]4CC[C@H]5C(C)(C)C(O[C@@H]6OC[C@@H](O)[C@H](O)[C@H]6O)CC[C@@]56C[C@@]46CC[C@]3(C)[C@@H]12 (stereo not given in full)		44.7 µM (active)
O=c1[nH]ncc2ccccc12	0.756% (inactive)	
C1CCCNCC1	-3.87% (inactive)	
CC(C)OCC1CO1 (stereo not given)	-0.12% (inactive)	
CC(=O)OC(C(=O)c1ccccc1)c1ccccc1 (stereo not given)	-11.3% (inactive)	
O=C(OCC1CO1)C1CCCCC1C(=O)OCC1CO1 (stereo not given)	-26.2% (inactive)	
O=C1OC(=O)c2ccccc21	-11.3% (inactive)	
CCCC(=O)OC(=O)CCC	-4.88% (inactive) and -8.13% (inactive)	
CCCCC(CC)COCCCN (stereo not given)	10.2% (inactive)	
Cc1ccc2ccc3cccc4ccc1c2c34	-6.64% (inactive)	
CCCCCCCCC1CO1 (stereo not given)	4.27% (inactive)	

Structure (SMILES)	max response	Potency
Brc1cc(Oc2cc(Br)c(Br)c(Br)c2Br)c(Br)c(Br)c1Br	-20.8% (inactive) and -10.9% (inactive)	
c1ccc2c(c1)ccc1ccccc12	2.85% (inactive) and -2.95% (inactive)	
C=Cc1cccc(C)c1	2.72% (inactive)	
Nc1ccc2c(c1)C(=O)c1ccccc1C2=O	-13.3% (inactive) and -4.81% (inactive)	
O=[N+]([O-])c1ccc(F)cc1F	3.6% (inactive)	
c1c[nH]cn1	-0.708% (inactive)	
CCc1ccc(C(c2ccc(CC)cc2)C(Cl)Cl)cc1	-18.5% (inactive)	
O=C(O)/C=C/c1ccc(/C=C/C(=O)O)cc1	-14.7% (inactive)	
O=[N+]([O-])c1cc(Cl)c(Cl)c(Cl)c1Cl	-2.48% (inactive)	
CCCCNCC	-3.61% (inactive)	
Cc1c2ccccc2c(C)c2c1ccc1ccccc12	-28% (inactive)	44.7 µM (active)
Cc1ccc(S(N)(=O)=O)cc1	-5.31% (inactive) and -1.83% (inactive)	
OCC(CO)(CBr)CBr	-6.95% (inactive) and -8.44% (inactive)	
c1ccc(COCc2ccccc2)cc1	0.589% (inactive)	
Nc1ccc(-c2ccc(N)c(O)c2)cc1O	-18.5% (inactive)	
CCCCC(CC)COP(=O)(OCC(CC)CCCC)OCC(CC)CCCC (stereo not given)	-14.3% (inactive)	
Cc1ccc(N)cc1[N+](=O)[O-]	4.69% (inactive)	
CN(C)c1ccc(Cc2ccc(N(C)C)cc2)cc1	-15.2% (inactive) and -24.3% (inactive)	
O=[N+]([O-])c1cccc(I)c1	-9.2% (inactive)	
